# According to PubChem BioAssay (Tox21):
# Values joined by “and” are separate entries in the source; they are usually repeats but may differ in a detail not shown here. Identical values can stand only once. Active and inactive are the calls of the source. Entries that show only a call come without a potency. Unless noted, calls follow the shape of the dose curve; as a rule, active = well fitted curve in the direction sought with a large enough effect in the repeat runs; inconclusive = weak or mixed curves; inactive = no such curve, though single readings can be large; an effect the other way counts as inactive or inconclusive.
# Key:
# [1] = qHTS assay to test for compound auto fluorescence at 590 nm (red) in HepG2 cell free culture (AID 720684)
# Method in brief: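 Rose Bengal sodium served as the reference for red signal. Test compounds were dispensed into serum-containing MEM (10% FBS) without cells, and plates were read at 540/590 nm.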
# [2] = qHTS assay to test for compound auto fluorescence at 535 nm (green) in HepG2 cell free culture (AID 720686)
# [3] = molecular target: Glucocorticoid receptor (Homo sapiens) (UniProt P04150); experiment: qHTS assay to identify small molecule agonists of the glucocorticoid receptor (GR) signaling pathway (AID 720691; active = well fitted activation curve with a large enough effect in the signal ratio in the repeat runs, not every such curve was filed as active; inconclusive = weak or mixed curves, or effect the other way; inactive = no such curve, though single readings can be large or run the other way; the % refers to the signal ratio)
# Chain of Glucocorticoid receptor (Homo sapiens) (P04150 whole entry, looked up): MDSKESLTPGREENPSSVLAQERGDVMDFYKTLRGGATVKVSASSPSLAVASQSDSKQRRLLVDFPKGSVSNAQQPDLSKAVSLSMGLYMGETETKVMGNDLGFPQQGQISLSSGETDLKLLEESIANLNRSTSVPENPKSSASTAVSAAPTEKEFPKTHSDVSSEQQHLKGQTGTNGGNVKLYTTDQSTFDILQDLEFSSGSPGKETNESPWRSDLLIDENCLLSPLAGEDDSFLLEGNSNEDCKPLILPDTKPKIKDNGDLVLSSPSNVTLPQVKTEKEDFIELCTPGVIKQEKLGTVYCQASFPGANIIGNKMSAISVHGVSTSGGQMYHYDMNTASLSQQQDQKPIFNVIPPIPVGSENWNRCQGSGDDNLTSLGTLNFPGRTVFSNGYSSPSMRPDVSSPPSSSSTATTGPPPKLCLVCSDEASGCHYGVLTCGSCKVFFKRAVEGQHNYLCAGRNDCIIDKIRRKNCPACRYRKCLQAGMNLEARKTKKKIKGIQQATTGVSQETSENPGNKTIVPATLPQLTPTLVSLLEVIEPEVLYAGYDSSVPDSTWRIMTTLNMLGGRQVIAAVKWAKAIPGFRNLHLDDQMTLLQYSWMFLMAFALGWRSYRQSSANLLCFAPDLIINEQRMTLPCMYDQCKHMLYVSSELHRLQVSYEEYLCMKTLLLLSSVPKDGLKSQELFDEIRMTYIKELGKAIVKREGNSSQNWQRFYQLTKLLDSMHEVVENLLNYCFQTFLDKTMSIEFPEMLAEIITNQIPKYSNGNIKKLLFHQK
# Method in brief: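 HeLa GR-bla reporter line; cells pre-incubated 4 h, compound in DMSO 18 h at 37 C; LiveBLAzer B/G FRET substrate 2 h RT; fluorescence intensity read-out.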
# [4] = qHTS assay to identify small molecule antagonists of the glucocorticoid receptor (GR) signaling pathway - cell viability counter screen (AID 720693); also: nearly all actives have a fitted effect of over 55% in size; also: potency is read from the fitted curve at half-maximal effect
# [5] = qHTS assay for identifying genotoxic compounds that show differential cytotoxicity against isogenic chicken DT40 cell lines with known DNA damage response pathways - Rev3 mutant cell line (AID 743014); also: nearly all actives have a fitted effect of over 55% in size; also: potency is read from the fitted curve at half-maximal effect
# [6] = qHTS assay for identifying genotoxic compounds that show differential cytotoxicity against isogenic chicken DT40 cell lines with known DNA damage response pathways - Rad54/Ku70 mutant cell line (AID 743015); also: nearly all actives have a fitted effect of over 60% in size; also: potency is read from the fitted curve at half-maximal effect
# [7] = qHTS assay to identify small molecule antagonists of the androgen receptor (AR) signaling pathway using the MDA cell line - cell viability counter screen (AID 743041; also: nearly all actives have a fitted effect of over 45% in size)
# Method in brief: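 Cytotoxicity counter screen: MDA-kb2 AR-luc cells, compound + R1881, 16 h, 37C, 0% CO2; CellTiter-Fluor added at 15.5 h, fluorescence read after 30 min.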
# [8] = qHTS assay to identify small molecule antagonists of the thyroid receptor (TR) signaling pathway - cell viability counter screen (AID 743064); also: nearly all actives have a fitted effect of over 50% in size; also: potency is read from the fitted curve at half-maximal effect
# Method in brief: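 Counter screen for cytotoxicity: compound plus T3 (1 nM final) on GH3.TRE-Luc cells, 23.5 h at 37 °C, then fluorescence viability readout with CellTiter-Fluor.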
# [9] = qHTS assay to identify small molecule antagonists of the thyroid receptor (TR) signaling pathway (AID 743065); also: nearly all actives have a fitted effect of over 55% in size; also: potency is read from the fitted curve at half-maximal effect
# Method in brief: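 GH3.TRE-Luc rat pituitary cells (two TREs driving luciferase) were dosed with compound, then stimulated with 1 nM T3 (final) for 23.5 h at 37 C. ONE-Glo luminescence was the read-out, with CellTiter-Fluor fluorescence as the cytotoxicity counter-screen.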
# [10] = molecular target: Aryl hydrocarbon receptor (Homo sapiens) (UniProt P35869); experiment: qHTS assay to identify small molecule that activate the aryl hydrocarbon receptor (AhR) signaling pathway (AID 743085);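 also: HG2L7.5c1 human HepG2 liver cells with stably integrated DRE-driven firefly reporter; series mostly up to about 70 µM; nearly all actives have a fitted effect of over 15% in size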
# Chain of Aryl hydrocarbon receptor (Homo sapiens) (P35869 whole entry, looked up): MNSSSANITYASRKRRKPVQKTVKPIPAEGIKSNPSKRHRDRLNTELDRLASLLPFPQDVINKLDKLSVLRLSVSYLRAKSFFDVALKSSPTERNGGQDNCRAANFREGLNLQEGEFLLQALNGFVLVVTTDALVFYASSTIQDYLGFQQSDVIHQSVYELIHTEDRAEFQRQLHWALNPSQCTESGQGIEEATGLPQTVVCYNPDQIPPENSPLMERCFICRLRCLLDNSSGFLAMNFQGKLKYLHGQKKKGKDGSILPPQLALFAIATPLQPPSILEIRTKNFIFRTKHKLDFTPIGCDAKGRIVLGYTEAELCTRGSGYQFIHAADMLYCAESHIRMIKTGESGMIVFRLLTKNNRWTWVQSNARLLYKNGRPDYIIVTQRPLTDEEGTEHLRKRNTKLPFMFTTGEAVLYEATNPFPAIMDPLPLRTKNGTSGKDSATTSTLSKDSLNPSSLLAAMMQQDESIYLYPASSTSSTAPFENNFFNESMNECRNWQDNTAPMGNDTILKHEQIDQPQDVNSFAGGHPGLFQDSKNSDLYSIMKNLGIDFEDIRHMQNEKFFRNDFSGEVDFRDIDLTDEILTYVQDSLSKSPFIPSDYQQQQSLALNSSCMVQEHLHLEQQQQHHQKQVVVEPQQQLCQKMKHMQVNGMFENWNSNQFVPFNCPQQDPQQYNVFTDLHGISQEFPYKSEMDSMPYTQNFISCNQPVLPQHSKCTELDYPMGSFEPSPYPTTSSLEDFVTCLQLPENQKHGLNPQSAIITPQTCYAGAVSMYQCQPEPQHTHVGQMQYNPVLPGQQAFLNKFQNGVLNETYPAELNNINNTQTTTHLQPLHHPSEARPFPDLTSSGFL
# Method in brief: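 Measured in HG2L7.5c1 cells: CellTiter-Fluor signal (30 min incubation, 37C) for viability, then luciferase luminescence (30 min, room temperature). Compound contact time was 24 h at 37C, following a 5 h pre-incubation.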
# [11] = molecular target: Peroxisome proliferator-activated receptor gamma (Homo sapiens) (UniProt P37231); experiment: qHTS assay to identify small molecule agonists of the peroxisome proliferator-activated receptor gamma (PPARg) signaling pathway (AID 743094; active = well fitted activation curve with a large enough effect in the signal ratio in the repeat runs, not every such curve was filed as active; inconclusive = weak or mixed curves, or effect the other way; inactive = no such curve, though single readings can be large or run the other way; the % refers to the signal ratio)
# Chain of Peroxisome proliferator-activated receptor gamma (Homo sapiens) (P37231 whole entry, looked up): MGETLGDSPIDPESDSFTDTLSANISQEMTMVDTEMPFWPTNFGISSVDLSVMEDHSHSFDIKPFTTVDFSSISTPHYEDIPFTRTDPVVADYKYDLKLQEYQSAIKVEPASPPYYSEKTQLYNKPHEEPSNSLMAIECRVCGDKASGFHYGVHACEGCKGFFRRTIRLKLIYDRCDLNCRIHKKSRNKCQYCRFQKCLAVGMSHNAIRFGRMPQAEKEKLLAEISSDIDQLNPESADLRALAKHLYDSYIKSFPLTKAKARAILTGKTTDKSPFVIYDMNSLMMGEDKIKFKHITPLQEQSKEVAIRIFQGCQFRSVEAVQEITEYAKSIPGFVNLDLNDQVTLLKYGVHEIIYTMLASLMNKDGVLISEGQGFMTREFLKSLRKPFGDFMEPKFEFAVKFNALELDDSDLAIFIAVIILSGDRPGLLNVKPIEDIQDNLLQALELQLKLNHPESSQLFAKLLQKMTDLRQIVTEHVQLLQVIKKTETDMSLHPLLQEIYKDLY
# Method in brief: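 HEK293H PPARg-bla cells, 5 h settle at 37C/5% CO2; compound (DMSO) 17 h, 37C; B/G FRET substrate 1 h RT; fluorescence intensity read-out. qHTS format.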
# [12] = molecular target: Nuclear receptor subfamily 1 group I member 2 (Homo sapiens) (UniProt O75469); experiment: Human pregnane X receptor (PXR) activation by small molecules, qHTS assay (AID 1346985); also: nearly all actives have a fitted effect of over 40% in size; also: potency is read from the fitted curve at half-maximal effect
# Method in brief: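 DPX-2 cells (HepG2 co-transfected with a PXR response element and a CYP3A4-promoter luciferase construct) were seeded at 2,000 per well, rested 5 hr at 37C, then exposed to DMSO-dissolved compounds for 24 hr. Activation was read as luciferase luminescence.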
# [13] = qHTS assay for small molecule disruptors of the mitochondrial membrane potential (AID 720635); also: potency is read from the fitted curve at half-maximal effect
# Method in brief: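 HepG2 cells exposed to compound 1 hr at 37C, then Mito-MPS dye 30 min. Ratio read of aggregate (540/590 nm) versus monomer (490/535 nm) fluorescence.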
# [14] = qHTS assay to test for compound auto fluorescence at 535 nm (green) in HepG2 cells (AID 720675)
# [15] = qHTS assay to test for compound auto fluorescence at 460 nm (blue) in HEK293 cell free culture (AID 720681)
# Method in brief: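 Compounds were added to cell-free DMEM with 10% FBS and fluorescence read directly. The blue channel used 405 nm excitation and 460 nm emission, with triamterene as the reference fluorophore.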
# [16] = molecular target: Estrogen receptor (Homo sapiens) (UniProt P03372); experiment: qHTS assay to identify small molecule agonists of the estrogen receptor alpha (ER-alpha) signaling pathway (AID 743075; calls by dose curve;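 also: HEK293 GripTite cells with ER-alpha and UAS-driven beta-lactamase reporter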; also: potency is read from the fitted curve at half-maximal effect)
# Chain of Estrogen receptor (Homo sapiens) (P03372 whole entry, looked up): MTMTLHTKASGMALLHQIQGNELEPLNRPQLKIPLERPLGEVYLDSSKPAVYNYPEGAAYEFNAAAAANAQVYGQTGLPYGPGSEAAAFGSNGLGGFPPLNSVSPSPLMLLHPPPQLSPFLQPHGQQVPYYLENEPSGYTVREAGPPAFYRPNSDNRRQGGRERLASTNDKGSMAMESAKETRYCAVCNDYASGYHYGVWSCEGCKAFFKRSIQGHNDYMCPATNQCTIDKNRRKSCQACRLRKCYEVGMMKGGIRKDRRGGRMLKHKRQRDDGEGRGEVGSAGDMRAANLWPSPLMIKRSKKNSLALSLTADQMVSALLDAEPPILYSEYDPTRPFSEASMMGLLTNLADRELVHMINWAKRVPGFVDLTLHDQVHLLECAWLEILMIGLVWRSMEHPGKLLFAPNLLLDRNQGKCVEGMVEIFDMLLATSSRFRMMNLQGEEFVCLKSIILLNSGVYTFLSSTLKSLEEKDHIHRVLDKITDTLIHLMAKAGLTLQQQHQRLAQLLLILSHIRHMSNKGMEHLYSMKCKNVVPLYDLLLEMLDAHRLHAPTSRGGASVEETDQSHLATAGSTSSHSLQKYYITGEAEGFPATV
# [17] = molecular target: Estrogen receptor (Homo sapiens) (UniProt P03372); experiment: qHTS assay to identify small molecule agonists of the estrogen receptor alpha (ER-alpha) signaling pathway using the BG1 cell line (AID 743079); also: nearly all actives have a fitted effect of over 20% in size; also: potency is read from the fitted curve at half-maximal effect
# [18] = qHTS assay to identify small molecule antagonists of the estrogen receptor alpha (ER-alpha) signaling pathway using the BG1 cell line (AID 743080; calls by dose curve; also: series mostly up to about 70 µM; nearly all actives have a fitted effect of over 25% in size)
# Method in brief: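 Antagonist mode: compounds in DMSO were pinned onto BG1-Luc-4E2 cells alongside 17beta-estradiol agonist, incubated 21.5 h, and ERE-driven luciferase measured with ONE-Glo. Cytotoxicity was multiplexed using CellTiter-Fluor fluorescence.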
# [19] = molecular target: Nuclear receptor subfamily 1 group I member 2 (Homo sapiens) (UniProt O75469); experiment: CYP3A4 induction through human pregnane X receptor (PXR) by small molecules, qHTS assay (AID 1346984); also: nearly all actives have a fitted effect of over 40% in size; also: potency is read from the fitted curve at half-maximal effect
# Method in brief: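 HepG2-derived DPX-2 line carrying PXR plus a CYP3A4-promoter luciferase reporter; cells plated 5 hr, compound-exposed 24 hr at 37C. CYP3A4 activity probed with 3uM (final) Luciferin-IPA for 3hr, then luciferase read after One-Glo.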
# [20] = qHTS assay to test for compound auto fluorescence at 590 nm (red) in HEK293 cells (AID 720679)
# Method in brief: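 Each well held 2,000 HEK293 cells in medium containing 10% dialyzed FBS. Following 4-5 hr attachment at 37C, 23 nL test compound or DMSO was added; plates sat overnight, and red fluorescence (540/590nm) was recorded.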
SMILES,outcome [1],Potency [2],Potency [3],Potency [4],Potency [5],Potency [6],Potency [7],Potency [8],Potency [9],Potency [10],Potency [11],Potency [12],Potency [13],Potency [14],Potency [15],Potency [16],Potency [17],Potency [18],Potency [19],outcome [20]
CCC1(c2ccccc2)C(=O)NC(=O)N(C)C1=O (stereo not given),inactive,inactive,inactive,inactive,inactive,inactive,inactive,inactive,inactive,inactive,inactive,inactive,,,,,,,,
CCCC(C)(COC(N)=O)COC(=O)NC1CC1 (stereo not given),,,inactive,inactive,inactive,inactive,inactive,inactive,,inactive,inactive,inactive,inactive,inactive,inactive,inactive,inactive,inactive,inactive,
c1ccc(C2(N3CCCC3)CCCCC2)cc1,inactive,inactive,inactive,26.8 µM (active),8.41 µM (active),7.5 µM (active),,16.8 µM (active),13.3 µM (active),,,5.01 µM (active),19.7 µM (active),,inactive,inactive,inactive,inactive,1.58 µM (active),inactive
C[C@]12CC[C@@H]3c4ccc(OC(=O)N(CCCl)CCCl)cc4CC[C@H]3[C@@H]1CC[C@@H]2OP(=O)(O)O,inactive,,inactive,,inactive,,,,,inactive,inactive,,inactive,inactive,inactive,21.3 nM [inconclusive] (active) and 16.9 nM [inconclusive] (active),4.7 nM (active) and 16.8 nM (active),inactive,,inactive
N#CC(C#N)=Cc1cc(O)c(O)c(O)c1,inactive,,inactive,inactive,26.6 µM (active),21.1 µM (active),,26.6 µM (active),,,inactive,,5.96 µM (active),,inactive,inactive,inactive,inactive,,inactive
c1ccc2c(c1)Sc1ccccc1N2C[C@@H]1CN2CCC1CC2,inactive,inactive,inactive,inactive,inactive,inactive,inactive,,,inactive,inactive,,inactive,inactive,inactive,,,,,inactive
CCCCNC(C)(C)[P+](=O)O,inactive,inactive,,inactive,inactive,,,inactive,,inactive,inactive,,inactive,inactive,inactive,inactive,inactive,inactive,,inactive
CCCC(=O)OC(C(Cl)(Cl)Cl)P(=O)(OC)OC (stereo not given),inactive,inactive,inactive,inactive,inactive,inactive,inactive,inactive,,,inactive,inactive,,inactive,inactive,inactive,26.6 µM (active),,inactive,inactive
O=C(O)CCCO,inactive,inactive,inactive,inactive,inactive,inactive,inactive,,inactive,,inactive,,inactive,,inactive,,,,,inactive
C=CCC1([C@@H](C)CCC)C(=O)NC(=O)NC1=O,inactive,inactive,inactive,,,,inactive,inactive,inactive,,inactive,,inactive,inactive,inactive,inactive,inactive,inactive,,inactive
CN1C(=O)CC(=O)N(c2ccccc2)c2cc(Cl)ccc21,inactive,inactive,inactive,,inactive,inactive,inactive,inactive,inactive,inactive,inactive,,inactive,,inactive,inactive,inactive,inactive,inactive,inactive
O=C1CN=C(c2ccccc2)c2cc(Cl)ccc2N1,inactive,inactive,inactive,inactive,,,inactive,inactive,,inactive,inactive,,inactive,inactive,inactive,inactive,inactive,inactive,,
Clc1ccc2c(c1)C(c1ccccc1)=NCc1nncn1-2,,inactive,inactive,,,,inactive,inactive,inactive,inactive,inactive,inactive,inactive,inactive,inactive,inactive,inactive,inactive,inactive,inactive
O=C(NC(=O)c1c(F)cccc1F)Nc1ccc(Cl)c(Oc2ncc(C(F)(F)F)cc2Cl)c1,inactive,inactive,,inactive,,,inactive,,inactive,inactive,inactive,inactive,2.98 µM (active),inactive,,inactive,inactive,inactive,inactive,inactive
